Test results published in PubChem BioAssay (EPA / NIEHS).
Results filed as inconclusive are left out. Active and inactive are the calls of the source. Rule for the calls, unless noted: active = hit-call score of the fitted dose curve at least 0.9, where 1 is the maximum; inactive = score below 0.9.

What was measured:
[1] = tested on: SRY-box transcription factor 2 (SOX2) Protein Expression, Deisenroth Lab, SOX2 (gene 6657); assay: CCTE_Deisenroth_DEVTOX-GLR_Endo_SOX2: CCTE's DevTox GLR-Endo Assay Evaluation of SRY-box transcription factor 2 (SOX2) Protein Expression, Deisenroth Lab (AID 2284412; active = hit-call score of the fitted dose curve at least 0.9, where 1 is the maximum)
In short: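 Endpoint is percent SOX2-positive cells (SOX2+ count/total cells) minus 0.2% DMSO control, from high-content imaging of fixed, nuclear-stained RUES2-GLR cells. Dosing twice at 24 h intervals over 48 h differentiation, 1 nM–200 uM in 10 points.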

[2] = tested on: SRY-box transcription factor 17 (SOX17) Protein Expression, Deisenroth Lab, SOX17 (gene 64321); assay: CCTE_Deisenroth_DEVTOX-GLR_Endo_SOX17: CCTE's DevTox GLR-Endo Assay Evaluation of SRY-box transcription factor 17 (SOX17) Protein Expression, Deisenroth Lab (AID 2284413)
In short: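 Fluorescent microscopy of a SOX17 reporter in RUES2-GLR pluripotent cells scored endoderm differentiation after 48 h and two 24-h-spaced exposures. Values are percent change in SOX17+ population against 0.2% DMSO, n=4 experimental replicates.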

[3] = CCTE_Padilla_ZF_Score.Craniofacial: CCTE's 144 Hour Post-fertilization zebrafish Assay Score for Craniofacial Malformation, Padilla Lab (AID 2284405)
In short: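 Craniofacial defects were scored at 6 dpf by two blinded observers using stereomicroscopy. Exposure of wild-type embryos began at 6–8 hpf in sealed wells of 10% Hanks' solution at 26C, with chemical removed by rinsing at 5 dpf.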

[4] = CCTE_Padilla_ZF_Score.Edema: CCTE's 144 Hour Post-fertilization zebrafish Assay Score for Edema Malformation, Padilla Lab (AID 2284406)
In short: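 Edema scored at 6 dpf by two blinded observers under a stereo microscope, in single outbred wild-type larvae exposed from 6-8 hpf in sealed wells (Hanks', 26C, 14:10 h light) and chemical-free after a 5 dpf rinse.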

[5] = CCTE_Padilla_ZF_Score.Spine: CCTE's 144 Hour Post-fertilization zebrafish Assay Score for Spine Malformation, Padilla Lab (AID 2284407)
In short: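 Spine malformation scored at 6 dpf by two independent blinded observers under stereomicroscope, after static sealed exposure from 6–8 hpf at 26C in Hanks' solution with rinse on 5 dpf. Positive-direction fit against DMSO control.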

[6] = CCTE_Padilla_ZF_Score.Position: CCTE's 144 Hour Post-fertilization zebrafish Assay Score for Position, Padilla Lab (AID 2284409)
In short: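 Wild-type zebrafish embryos (with chorions) exposed singly from 6–8 hpf in sealed wells of Hanks' solution at 26C, rinsed at 5 dpf. At 6 dpf, blinded assessors scored abnormal water-column position by brightfield stereomicroscopy, relative to DMSO.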

[7] = CCTE_Padilla_ZF_Score.Living: CCTE's 144 Hour Post-fertilization zebrafish Assay Score for Viability, Padilla Lab (AID 2284410);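 note: larval death at 6 dpf judged by absent heartbeat or coagulation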
In short: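 Mortality at 6 dpf, judged as absent heartbeat or coagulation by two blinded observers, after sealed static exposure beginning at 6–8 hpf at 26C. Larvae were rinsed free of chemical at 5 dpf, and activity was fitted relative to DMSO.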

[8] = CCTE_Padilla_ZF_Score.Tail: CCTE's 144 Hour Post-fertilization zebrafish Assay Score for Tail Malformation, Padilla Lab (AID 2284414)
In short: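 Tail malformations were scored at 6 dpf by two blinded assessors under a stereo microscope. Chorionated embryos had been exposed from 6-8 hpf in sealed wells of 10% Hanks' at 26 C, then rinsed free of chemical at 5 dpf.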

[9] = CCTE_Padilla_ZF_Score.Blood_pooling: CCTE's 144 Hour Post-fertilization zebrafish Assay Score for Blood Pooling, Padilla Lab (AID 2284415)
In short: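 Blood pooling was scored at 6 dpf under a stereo microscope by two blinded assessors, fitted upward against DMSO. Single embryos were dosed at 6–8 hpf in 10% Hanks', kept sealed at 26C (14:10 h cycle) and rinsed at 5 dpf.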

[10] = CCTE_Padilla_ZF_Score.Any: CCTE's 144 Hour Post-fertilization zebrafish Assay Score for Any Mortality or Malformation, Padilla Lab (AID 2284416)
In short: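 Wild-type zebrafish embryos with chorions, one per well in 10% Hanks' from 6–8 hpf, dosed in sealed plates at 26 C, 14:10 h light:dark; rinsed at 5 dpf; blinded scoring at 6 dpf for death or malformation, versus DMSO.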

Measured: AC50

NC(=O)N1c2ccccc2C=Cc2ccccc21
active: [1] 16.7 µM | [2] 100 µM

NCC(F)(F)C(F)(F)C(F)(F)C(F)(F)F
not listed: [1] | [2]
inactive: all other assays above

OC(O)(C(F)C(O)(O)C(F)(F)F)C(F)(F)F
active: [3] 35.5 µM | [4] 31.3 µM | [6] 76.9 µM | [9] 36.6 µM | [10] 16.9 µM
inactive: [5] | [7] | [8]

FC(F)(F)C(F)(F)C(F)(F)C(F)(F)C(F)(F)C(F)(F)I
not listed: [1] | [2]
inactive: all other assays above

O=C(Cl)C(F)(F)C(F)(F)C(F)(F)C(=O)Cl
not listed: [1] | [2]
inactive: all other assays above

FC(F)C(F)(F)COCC1CO1 (configuration not stated)
active: [3] 118 µM | [4] 29.5 µM | [10] 30.7 µM
not listed: [1] | [2]
inactive: all other assays above

O=S(=O)(O)CCC(F)(F)C(F)(F)C(F)(F)C(F)(F)C(F)(F)C(F)(F)F
not listed: [1] | [2]
inactive: all other assays above

FC(F)(F)COC(OCC(F)(F)F)OCC(F)(F)F
not listed: [1] | [2]
inactive: all other assays above

FC(F)=C(F)C(F)(F)C(F)(F)C(F)(F)C(F)(F)C(F)(F)C(F)(F)F
not listed: [1] | [2]
inactive: all other assays above

OCCC(F)(F)C(F)(F)C(F)(F)C(F)(F)F
not listed: [1] | [2]
inactive: all other assays above

CCCC(CCC)C(=O)O
inactive: [2]

C[Si](C)(C)C(F)(F)C(F)(F)C(F)(F)F
not listed: [1] | [2]
inactive: all other assays above

NNC(=O)c1ccncc1
inactive: [1] | [2]

Nc1ccn([C@@H]2O[C@H](CO)[C@@H](O)[C@@H]2O)c(=O)n1
active: [1] 4.66 µM | [2] 0.539 µM
